The results in this text go back to ChEMBL document CHEMBL1961873, “Compounds: GSK PKIS; Assays: Nanosyn kinase panel” (2012).

One may read the inhibition as the change of the read-out against control, counted positive when it falls.

The target of test [1] is Sphingosine kinase 1 (Homo sapiens) (UniProt Q9NYA1). The note with it: at 1 µM.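 Note: mean SPHK1 inhibition value reported from the GSK PKIS kinase panel screen.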
The target in test [2] is T1, Sphingosine kinase 2 (Homo sapiens) (UniProt Q9NRA0).
T1 sequence (whole entry): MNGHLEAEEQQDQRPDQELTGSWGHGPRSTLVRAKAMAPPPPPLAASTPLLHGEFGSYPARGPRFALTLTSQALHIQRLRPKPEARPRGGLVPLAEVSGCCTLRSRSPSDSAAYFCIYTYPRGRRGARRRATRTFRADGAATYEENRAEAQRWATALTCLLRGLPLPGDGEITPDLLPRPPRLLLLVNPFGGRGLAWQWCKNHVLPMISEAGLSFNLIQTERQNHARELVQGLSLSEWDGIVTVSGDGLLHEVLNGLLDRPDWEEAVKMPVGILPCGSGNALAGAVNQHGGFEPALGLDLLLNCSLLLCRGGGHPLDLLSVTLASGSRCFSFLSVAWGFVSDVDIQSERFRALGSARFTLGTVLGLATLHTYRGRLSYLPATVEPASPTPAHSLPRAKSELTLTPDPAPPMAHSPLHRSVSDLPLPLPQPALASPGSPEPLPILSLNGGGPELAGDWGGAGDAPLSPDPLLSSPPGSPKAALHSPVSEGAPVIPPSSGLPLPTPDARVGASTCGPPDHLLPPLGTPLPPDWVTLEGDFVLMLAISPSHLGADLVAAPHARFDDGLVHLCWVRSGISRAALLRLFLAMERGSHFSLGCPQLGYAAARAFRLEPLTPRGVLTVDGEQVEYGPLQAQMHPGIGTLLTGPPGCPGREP
The note with it: at 0.1 µM.

The target of test [3] is T1, Sphingosine kinase 2 (Homo sapiens). The note with it: at 1 µM.
In test [4] the target is Casein kinase II subunit alpha (Homo sapiens) (UniProt P68400). The note with it: at 0.1 µM.
Chain of Casein kinase II subunit alpha (Homo sapiens) (P68400 whole entry, looked up): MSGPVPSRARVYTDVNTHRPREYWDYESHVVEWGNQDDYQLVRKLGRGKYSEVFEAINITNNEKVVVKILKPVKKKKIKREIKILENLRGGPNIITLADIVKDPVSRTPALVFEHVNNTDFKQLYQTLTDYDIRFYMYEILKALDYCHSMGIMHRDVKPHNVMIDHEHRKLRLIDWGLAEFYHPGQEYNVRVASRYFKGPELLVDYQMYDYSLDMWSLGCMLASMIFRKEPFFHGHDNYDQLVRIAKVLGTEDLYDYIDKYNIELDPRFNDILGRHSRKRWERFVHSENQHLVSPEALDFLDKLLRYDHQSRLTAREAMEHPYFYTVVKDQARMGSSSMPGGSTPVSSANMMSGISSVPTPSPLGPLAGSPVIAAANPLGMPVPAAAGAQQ
For test [5] the target is unchanged. The conditions noted are these: at 1 µM.
Test [6] concerns the target T2, Inhibitor of nuclear factor kappa-B kinase subunit alpha (Homo sapiens) (UniProt O15111).
T2 sequence (whole entry): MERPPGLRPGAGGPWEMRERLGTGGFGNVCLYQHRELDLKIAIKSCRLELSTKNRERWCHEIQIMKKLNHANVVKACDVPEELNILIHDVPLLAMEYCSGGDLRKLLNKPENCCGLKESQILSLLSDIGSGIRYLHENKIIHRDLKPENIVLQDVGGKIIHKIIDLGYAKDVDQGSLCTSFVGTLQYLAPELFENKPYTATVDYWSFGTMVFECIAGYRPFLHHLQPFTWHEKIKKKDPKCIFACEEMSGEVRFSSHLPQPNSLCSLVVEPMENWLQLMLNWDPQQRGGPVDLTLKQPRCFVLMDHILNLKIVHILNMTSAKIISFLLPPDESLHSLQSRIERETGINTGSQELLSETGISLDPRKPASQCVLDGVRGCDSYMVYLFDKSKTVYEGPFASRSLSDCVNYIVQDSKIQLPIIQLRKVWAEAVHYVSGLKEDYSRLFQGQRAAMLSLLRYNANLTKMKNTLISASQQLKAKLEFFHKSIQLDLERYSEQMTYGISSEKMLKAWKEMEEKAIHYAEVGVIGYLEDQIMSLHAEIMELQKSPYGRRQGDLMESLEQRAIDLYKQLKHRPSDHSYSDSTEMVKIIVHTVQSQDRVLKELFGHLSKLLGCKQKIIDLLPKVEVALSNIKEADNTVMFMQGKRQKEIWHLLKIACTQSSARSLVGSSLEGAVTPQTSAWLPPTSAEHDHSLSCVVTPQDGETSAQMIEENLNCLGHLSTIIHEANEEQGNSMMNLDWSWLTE
The note with it: at 0.1 µM.

In test [7] the target is T2, Inhibitor of nuclear factor kappa-B kinase subunit alpha (Homo sapiens). The conditions noted are these: at 1 µM.
Test [8] deals with T3, Inhibitor of nuclear factor kappa-B kinase subunit beta (Homo sapiens) (UniProt O14920).
T3 sequence (whole entry): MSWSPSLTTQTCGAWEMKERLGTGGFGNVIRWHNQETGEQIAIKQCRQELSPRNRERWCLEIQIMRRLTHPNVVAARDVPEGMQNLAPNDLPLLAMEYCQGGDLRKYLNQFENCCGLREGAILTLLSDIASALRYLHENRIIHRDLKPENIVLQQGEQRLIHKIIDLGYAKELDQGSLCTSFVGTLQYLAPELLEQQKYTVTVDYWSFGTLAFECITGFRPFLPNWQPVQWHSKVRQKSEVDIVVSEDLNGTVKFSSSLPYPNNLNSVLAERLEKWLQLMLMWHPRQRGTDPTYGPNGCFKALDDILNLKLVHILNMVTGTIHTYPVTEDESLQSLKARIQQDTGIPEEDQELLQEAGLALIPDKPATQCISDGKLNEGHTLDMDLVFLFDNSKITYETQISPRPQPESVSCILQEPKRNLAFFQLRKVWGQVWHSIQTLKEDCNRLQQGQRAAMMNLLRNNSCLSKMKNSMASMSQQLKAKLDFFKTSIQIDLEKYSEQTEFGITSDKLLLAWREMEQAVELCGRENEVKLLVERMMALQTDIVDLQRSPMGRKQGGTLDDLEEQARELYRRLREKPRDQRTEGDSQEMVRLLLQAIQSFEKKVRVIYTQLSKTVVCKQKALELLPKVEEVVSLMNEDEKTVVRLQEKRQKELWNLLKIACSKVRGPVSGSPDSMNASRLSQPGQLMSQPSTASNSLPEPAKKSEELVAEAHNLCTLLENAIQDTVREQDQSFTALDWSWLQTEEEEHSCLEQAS
The note with it: at 0.1 µM.

Test [9] addresses T3, Inhibitor of nuclear factor kappa-B kinase subunit beta (Homo sapiens). The conditions noted are these: at 1 µM.
Test [10] concerns the target T4, Inhibitor of nuclear factor kappa-B kinase subunit epsilon (Homo sapiens) (UniProt Q14164).
T4 sequence (whole entry): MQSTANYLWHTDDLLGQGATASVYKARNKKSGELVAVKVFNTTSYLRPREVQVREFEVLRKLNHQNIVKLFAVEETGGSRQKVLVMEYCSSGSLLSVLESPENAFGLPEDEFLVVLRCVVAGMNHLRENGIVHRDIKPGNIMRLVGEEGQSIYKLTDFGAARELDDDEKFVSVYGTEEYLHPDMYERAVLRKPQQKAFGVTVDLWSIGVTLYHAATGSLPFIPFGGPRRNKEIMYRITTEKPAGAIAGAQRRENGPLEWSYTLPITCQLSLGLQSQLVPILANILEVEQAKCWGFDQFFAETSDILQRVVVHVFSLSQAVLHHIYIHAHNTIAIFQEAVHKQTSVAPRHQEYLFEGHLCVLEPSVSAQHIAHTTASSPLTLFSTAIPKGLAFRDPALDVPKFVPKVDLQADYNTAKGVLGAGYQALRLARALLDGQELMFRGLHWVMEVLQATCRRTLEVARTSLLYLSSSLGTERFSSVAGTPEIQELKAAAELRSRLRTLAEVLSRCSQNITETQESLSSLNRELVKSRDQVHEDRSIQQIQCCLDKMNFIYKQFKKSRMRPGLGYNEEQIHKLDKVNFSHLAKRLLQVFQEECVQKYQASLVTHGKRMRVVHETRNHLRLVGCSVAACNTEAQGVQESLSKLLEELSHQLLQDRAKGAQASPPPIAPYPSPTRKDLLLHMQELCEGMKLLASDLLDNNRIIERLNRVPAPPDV
The conditions noted are these: at 0.1 µM.

Test [11] has as its target T4, Inhibitor of nuclear factor kappa-B kinase subunit epsilon (Homo sapiens). The note with it: at 1 µM.
The target in test [12] is T5, Serine/threonine-protein kinase Nek1 (Homo sapiens) (UniProt Q96PY6).
T5 sequence (whole entry): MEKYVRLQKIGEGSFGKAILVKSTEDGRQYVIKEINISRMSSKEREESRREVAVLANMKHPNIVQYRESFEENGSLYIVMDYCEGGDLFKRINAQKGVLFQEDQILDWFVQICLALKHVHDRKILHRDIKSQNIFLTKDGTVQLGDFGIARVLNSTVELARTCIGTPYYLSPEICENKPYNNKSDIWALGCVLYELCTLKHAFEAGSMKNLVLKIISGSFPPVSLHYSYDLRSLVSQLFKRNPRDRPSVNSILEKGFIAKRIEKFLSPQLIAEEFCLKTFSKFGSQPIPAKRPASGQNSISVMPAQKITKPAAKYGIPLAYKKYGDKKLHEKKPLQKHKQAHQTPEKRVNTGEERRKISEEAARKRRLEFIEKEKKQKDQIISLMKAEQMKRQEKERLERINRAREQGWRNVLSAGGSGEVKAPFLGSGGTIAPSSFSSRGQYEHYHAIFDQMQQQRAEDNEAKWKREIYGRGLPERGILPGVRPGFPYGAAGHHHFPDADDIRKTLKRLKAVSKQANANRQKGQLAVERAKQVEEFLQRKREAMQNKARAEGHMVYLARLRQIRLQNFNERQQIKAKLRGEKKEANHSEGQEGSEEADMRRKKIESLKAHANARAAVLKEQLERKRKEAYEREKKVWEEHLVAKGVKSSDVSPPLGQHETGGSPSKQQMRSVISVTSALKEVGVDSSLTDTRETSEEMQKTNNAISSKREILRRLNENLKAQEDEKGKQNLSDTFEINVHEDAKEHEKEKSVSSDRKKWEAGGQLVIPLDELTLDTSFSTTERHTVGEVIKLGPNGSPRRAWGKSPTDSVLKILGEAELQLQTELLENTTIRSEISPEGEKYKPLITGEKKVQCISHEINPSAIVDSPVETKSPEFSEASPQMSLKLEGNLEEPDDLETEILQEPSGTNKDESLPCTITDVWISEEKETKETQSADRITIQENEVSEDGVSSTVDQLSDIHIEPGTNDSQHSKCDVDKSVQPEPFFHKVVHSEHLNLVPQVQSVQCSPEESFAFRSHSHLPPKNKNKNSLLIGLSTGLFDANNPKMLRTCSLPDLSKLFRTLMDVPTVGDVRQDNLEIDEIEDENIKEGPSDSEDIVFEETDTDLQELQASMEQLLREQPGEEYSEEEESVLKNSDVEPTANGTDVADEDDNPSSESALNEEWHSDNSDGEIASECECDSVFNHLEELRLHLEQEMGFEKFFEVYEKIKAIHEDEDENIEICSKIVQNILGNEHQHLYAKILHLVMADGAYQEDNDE
The conditions noted are these: at 0.1 µM.

Test [13] has as its target T5, Serine/threonine-protein kinase Nek1 (Homo sapiens). The note with it: at 1 µM.
The target in test [14] is T6, Serine/threonine-protein kinase Nek2 (Homo sapiens) (UniProt P51955).
T6 sequence (whole entry): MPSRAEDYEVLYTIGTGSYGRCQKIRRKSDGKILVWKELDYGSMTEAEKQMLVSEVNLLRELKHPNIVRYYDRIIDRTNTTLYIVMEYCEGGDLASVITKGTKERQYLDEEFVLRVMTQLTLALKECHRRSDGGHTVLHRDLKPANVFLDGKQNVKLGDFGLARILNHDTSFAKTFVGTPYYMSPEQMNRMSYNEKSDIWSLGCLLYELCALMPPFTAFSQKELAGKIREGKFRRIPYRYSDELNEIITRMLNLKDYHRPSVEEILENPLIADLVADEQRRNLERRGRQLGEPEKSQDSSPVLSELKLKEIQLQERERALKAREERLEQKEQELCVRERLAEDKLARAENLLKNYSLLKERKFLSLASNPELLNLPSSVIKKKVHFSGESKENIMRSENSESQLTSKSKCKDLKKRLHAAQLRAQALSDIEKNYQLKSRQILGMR
The conditions noted are these: at 0.1 µM.

The target of test [15] is T6, Serine/threonine-protein kinase Nek2 (Homo sapiens). The note with it: at 1 µM.
Test [16] addresses Serine/threonine-protein kinase Nek6 (Homo sapiens) (UniProt Q9HC98). The note with it: at 0.1 µM.
Test [17] has the same target. The conditions noted are these: at 1 µM.
In test [18] the target is Serine/threonine-protein kinase Nek7 (Homo sapiens) (UniProt Q8TDX7). The note with it: at 0.1 µM.
Chain of Serine/threonine-protein kinase Nek7 (Homo sapiens) (Q8TDX7 whole entry, looked up): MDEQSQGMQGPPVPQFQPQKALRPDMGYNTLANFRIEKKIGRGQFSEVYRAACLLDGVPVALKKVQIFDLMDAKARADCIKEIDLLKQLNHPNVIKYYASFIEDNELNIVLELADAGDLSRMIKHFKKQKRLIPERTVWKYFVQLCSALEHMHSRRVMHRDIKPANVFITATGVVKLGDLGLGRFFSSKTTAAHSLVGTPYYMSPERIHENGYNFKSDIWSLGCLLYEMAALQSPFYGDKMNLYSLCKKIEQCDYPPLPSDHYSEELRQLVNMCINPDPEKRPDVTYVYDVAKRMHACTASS
Test [19] has the same target. The note with it: at 1 µM.
The target in test [20] is T7, Serine/threonine-protein kinase Nek9 (Homo sapiens) (UniProt Q8TD19).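 Note: reported value is the mean percent inhibition of NEK9.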
T7 sequence (whole entry): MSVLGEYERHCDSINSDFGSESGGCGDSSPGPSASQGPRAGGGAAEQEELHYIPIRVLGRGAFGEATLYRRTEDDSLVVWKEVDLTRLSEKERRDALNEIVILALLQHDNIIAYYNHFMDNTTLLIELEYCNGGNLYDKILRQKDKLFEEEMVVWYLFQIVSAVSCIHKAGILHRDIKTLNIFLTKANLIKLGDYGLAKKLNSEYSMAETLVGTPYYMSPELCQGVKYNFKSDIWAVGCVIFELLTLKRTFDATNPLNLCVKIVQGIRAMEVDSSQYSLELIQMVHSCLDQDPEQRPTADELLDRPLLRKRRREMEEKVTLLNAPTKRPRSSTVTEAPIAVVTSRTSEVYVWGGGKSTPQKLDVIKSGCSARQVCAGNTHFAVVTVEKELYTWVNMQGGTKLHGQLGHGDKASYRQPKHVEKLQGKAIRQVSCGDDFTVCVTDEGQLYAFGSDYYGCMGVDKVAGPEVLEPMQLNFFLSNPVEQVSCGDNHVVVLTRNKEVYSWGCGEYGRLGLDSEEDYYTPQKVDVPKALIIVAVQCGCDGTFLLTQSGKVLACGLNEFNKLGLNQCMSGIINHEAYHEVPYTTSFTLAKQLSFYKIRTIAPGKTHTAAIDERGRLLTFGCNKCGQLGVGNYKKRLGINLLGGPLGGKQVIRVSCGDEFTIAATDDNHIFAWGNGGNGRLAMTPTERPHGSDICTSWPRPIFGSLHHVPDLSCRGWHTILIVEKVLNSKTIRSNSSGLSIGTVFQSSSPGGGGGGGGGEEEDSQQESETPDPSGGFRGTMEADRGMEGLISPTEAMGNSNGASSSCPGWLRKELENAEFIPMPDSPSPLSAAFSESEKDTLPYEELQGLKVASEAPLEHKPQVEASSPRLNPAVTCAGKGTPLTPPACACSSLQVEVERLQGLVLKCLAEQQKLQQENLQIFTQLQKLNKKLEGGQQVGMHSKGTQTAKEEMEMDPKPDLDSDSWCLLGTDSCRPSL
The note with it: at 0.1 µM.

Chain of Serine/threonine-protein kinase Nek6 (Homo sapiens) (Q9HC98 whole entry): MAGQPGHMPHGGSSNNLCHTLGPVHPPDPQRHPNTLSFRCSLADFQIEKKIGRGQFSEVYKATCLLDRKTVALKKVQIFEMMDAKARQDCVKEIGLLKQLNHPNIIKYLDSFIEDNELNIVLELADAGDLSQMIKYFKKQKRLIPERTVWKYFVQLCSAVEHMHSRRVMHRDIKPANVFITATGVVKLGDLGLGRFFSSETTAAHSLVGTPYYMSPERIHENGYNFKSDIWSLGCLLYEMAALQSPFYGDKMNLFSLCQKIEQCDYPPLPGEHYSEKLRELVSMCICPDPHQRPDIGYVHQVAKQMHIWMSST
Chain of Sphingosine kinase 1 (Homo sapiens) (Q9NYA1 whole entry): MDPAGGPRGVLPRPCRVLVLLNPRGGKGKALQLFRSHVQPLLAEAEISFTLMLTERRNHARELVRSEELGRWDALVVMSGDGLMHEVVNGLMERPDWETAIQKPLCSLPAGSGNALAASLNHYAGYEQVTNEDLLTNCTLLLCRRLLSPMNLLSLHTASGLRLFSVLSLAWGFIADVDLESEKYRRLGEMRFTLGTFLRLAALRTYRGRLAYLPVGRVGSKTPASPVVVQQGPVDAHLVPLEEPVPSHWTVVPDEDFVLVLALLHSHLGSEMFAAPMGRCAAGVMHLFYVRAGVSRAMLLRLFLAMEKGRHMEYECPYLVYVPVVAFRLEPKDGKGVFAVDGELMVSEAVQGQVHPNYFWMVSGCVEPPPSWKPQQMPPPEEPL

Turning to `CCc1cccc(CC)c1/C=C/c1cncc(C(=O)NC)c1`, the inhibition was -1.72% in [1]; 0.98% in test [2]; 1.95% in [3]; -0.28% in [4]; -1.26% in test [5]; -2.82% in test [6]. The inhibition is -5.51% in test [7]; 4.86% in test [8]; 2.91% in [9]; 1.34% in test [10]; 3.78% in test [11]; 1.27% in [12]. In addition, the inhibition in test [13] was found to be 1.92%; in test [14] it was 3.4%; in test [15], 3.05%; in test [16], 0.31%; in test [17], 0.68%; in test [18], 2.82%. Moreover, the inhibition in test [19] stood at 2.39%; in test [20], 8.92%.
